The source of these data is PubChem BioAssay (EPA / NIEHS).

The source made the active and inactive calls. How the source made its calls: active means hit-call score of the fitted dose curve at least 0.9, where 1 is the maximum; inactive means score below 0.9.

Read-out in assay [1]: Interleukin-6 (IL6), IL6 (gene 3569)
The assay can be described thus: BSK_CASM3C_IL6: BioMAP Diversity Plus: CASM3C Assay for Interleukin-6 (IL6) Biomarker Activity for (AID 2283040). The conditions noted are these: primary human coronary artery smooth muscle cells; actives raise or lower the signal.

Read-out in assay [2]: Tissue plasminogen activator (tPA), PLAT (gene 5327)
Kind of assay: BSK_BE3C_tPA: BioMAP Diversity Plus: BE3C Assay for Tissue plasminogen activator (tPA) Biomarker Activity (AID 2283041).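 Further: tPA level quantified by ELISA one day after compound addition.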 The conditions noted are these: primary human bronchial epithelial cells; actives raise or lower the signal. A digest of the protocol: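 ELISA read-out of tPA on human primary bronchial epithelial cells, 24 h post-dosing; bidirectional fit vs DMSO negative control/baseline.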

Read-out in assay [3]: Interleukin-8 (IL8), CXCL8 (gene 3576)
The assay can be described thus: BSK_CASM3C_IL8: BioMAP Diversity Plus: CASM3C Assay for Interleukin-8 (IL8) Biomarker Activity (AID 2283042).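 Further: IL-8 protein level quantified by ELISA.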 The conditions noted are these: primary human coronary artery smooth muscle cells; actives raise or lower the signal.

Read-out in assay [4]: Human Leukocyte Antigen - DR isotype (HLADR), HLA-DRA (gene 3122)
The assay can be described thus: BSK_CASM3C_HLADR: BioMAP Diversity Plus: CASM3C Assay for Human Leukocyte Antigen - DR isotype (HLADR) Biomarker Activity (AID 2283043).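 Further: cell-surface HLA-DR protein level quantified by ELISA.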 The conditions noted are these: primary human coronary artery smooth muscle cells; actives raise or lower the signal.

Read-out in assay [5]: Macrophage colony-stimulating factor (MCSF), CSF1 (gene 1435)
Kind of assay: BSK_CASM3C_MCSF: BioMAP Diversity Plus: CASM3C Assay for Macrophage colony-stimulating factor (MCSF) Biomarker Activity (AID 2283044).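 Further: M-CSF protein amount quantified by ELISA after 24 h exposure.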 The conditions noted are these: primary human coronary artery smooth muscle cells; actives raise or lower the signal.

Read-out in assay [6]: Low-density lipoprotein receptor (LDLR), LDLR (gene 3949)
The assay can be described thus: BSK_CASM3C_LDLR: BioMAP Diversity Plus: CASM3C Assay for Low-density lipoprotein receptor (LDLR) Biomarker Activity (AID 2283045).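 Further: LDLR protein level on the cell surface quantified by ELISA.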 The conditions noted are these: primary human coronary artery smooth muscle cells; actives raise or lower the signal.

Read-out in assay [7]: Monocyte Chemoattractant Protein-1 (MCP1), CCL2 (gene 6347)
The assay can be described thus: BSK_CASM3C_MCP1: BioMAP Diversity Plus: CASM3C Assay for Monocyte Chemoattractant Protein-1 (MCP1) Biomarker Activity (AID 2283046).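 Further: MCP-1 level quantified by ELISA 24 h after dosing.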 The conditions noted are these: primary human coronary artery smooth muscle cells; actives raise or lower the signal.

Assay [8] is described as follows: BSK_CASM3C_Proliferation: Cell Proliferation Assessment in the BioMAP Diversity Plus: CASM3C Assay (AID 2283047).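 Further: sulforhodamine B total protein stain as relative cell number at 560 nm; sub-confluent cells exposed 48 h before staining; fitted both ways against DMSO so gain or loss of cell number.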 The conditions noted are these: primary human coronary artery smooth muscle cells.
Read-out in assay [9]: Monokine induced gamma interferon (MIG), CXCL9 (gene 4283)
Kind of assay: BSK_CASM3C_MIG: BioMAP Diversity Plus: CASM3C Assay for Monokine induced gamma interferon (MIG) Biomarker Activity (AID 2283048).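 Further: MIG protein level measured by ELISA.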 The conditions noted are these: primary human coronary artery smooth muscle cells; actives raise or lower the signal.

Read-out in assay [10]: serum amyloid A (SAA), SAA1 (gene 6288)
Kind of assay: BSK_CASM3C_SAA: BioMAP Diversity Plus: CASM3C Assay for serum amyloid A (SAA) Biomarker Activity (AID 2283049).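 Further: SAA protein level quantified by ELISA.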 The conditions noted are these: primary human coronary artery smooth muscle cells; actives raise or lower the signal.

A short description of assay [11]: BSK_CASM3C_SRB: Viability Assessment in the BioMAP Diversity Plus: CASM3C Assay (AID 2283050).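 Further: total protein by SRB staining as cytotoxicity measure in parallel cultures; cells exposed to compound for 24 h.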 The conditions noted are these: primary human coronary artery smooth muscle cells.
Read-out in assay [12]: Thrombomodulin, THBD (gene 7056)
Kind of assay: BSK_CASM3C_Thrombomodulin: BioMAP Diversity Plus: CASM3C Assay for Thrombomodulin Biomarker Activity (AID 2283051).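 Further: thrombomodulin protein level measured by ELISA 24 h after dosing.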 The conditions noted are these: primary human coronary artery smooth muscle cells; actives raise or lower the signal.

Read-out in assay [13]: Tissue Factor, F3 (gene 2152)
The assay can be described thus: BSK_CASM3C_TissueFactor: BioMAP Diversity Plus: CASM3C Assay for Tissue Factor Biomarker Activity (AID 2283052).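 Further: cell surface tissue factor protein level read by ELISA.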 The conditions noted are these: primary human coronary artery smooth muscle cells; actives raise or lower the signal.

Read-out in assay [14]: Interferon-gamma inducible Protein 10 (IP10), CXCL10 (gene 3627)
Kind of assay: BSK_hDFCGF_IP10: BioMAP Diversity Plus: hDFCGF Assay for Interferon-gamma inducible Protein 10 (IP10) Biomarker Activity (AID 2283053). The conditions noted are these: primary human foreskin fibroblasts; actives raise or lower the signal. In a few lines:
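ELISA read-out of IP-10 (CXCL10) from primary human skin fibroblasts, 24 h after compound addition. Gain or loss of signal versus DMSO baseline, bidirectional curve fitting.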

Read-out in assay [15]: Urokinase-type plasminogen activator receptor (uPAR), PLAUR (gene 5329)
Kind of assay: BSK_CASM3C_uPAR: BioMAP Diversity Plus: CASM3C Assay for Urokinase-type plasminogen activator receptor (uPAR) Biomarker Activity (AID 2283054).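 Further: cell-surface uPAR protein level quantified by ELISA.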 The conditions noted are these: primary human coronary artery smooth muscle cells; actives raise or lower the signal.

Read-out in assay [16]: Vascular cell adhesion molecule 1 (VCAM1), VCAM1 (gene 7412)
The assay can be described thus: BSK_CASM3C_VCAM1: BioMAP Diversity Plus: CASM3C Assay for Vascular cell adhesion molecule 1 (VCAM1) Biomarker Activity (AID 2283055).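 Further: VCAM-1 protein level quantified by ELISA on the cells.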 The conditions noted are these: primary human coronary artery smooth muscle cells; actives raise or lower the signal.

Read-out in assay [17]: Collagen III, COL3A1 (gene 1281)
Kind of assay: BSK_hDFCGF_CollagenIII: BioMAP Diversity Plus: hDFCGF Assay for Collagen III Biomarker Activity (AID 2283056). The conditions noted are these: primary human foreskin fibroblasts; actives raise or lower the signal. A digest of the protocol:
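Cells: human foreskin fibroblasts, primary. Dosing followed by 24 h incubation, then ELISA for collagen III. Both increases and decreases scored relative to DMSO.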

Read-out in assay [18]: Epidermal growth factor receptor (EGFR), EGFR (gene 1956)
The assay can be described thus: BSK_hDFCGF_EGFR: BioMAP Diversity Plus: hDFCGF Assay for Epidermal growth factor receptor (EGFR) Biomarker Activity (AID 2283057). The conditions noted are these: primary human foreskin fibroblasts; actives raise or lower the signal. In a few lines: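 ELISA readout of EGFR on human dermal fibroblasts (primary foreskin cells), 24 h post-dosing; bidirectional curve fit vs DMSO baseline, gain or loss of signal scored.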

Read-out in assay [19]: Interleukin-8 (IL8), CXCL8 (gene 3576)
The assay can be described thus: BSK_hDFCGF_IL8: BioMAP Diversity Plus: hDFCGF Assay for Interleukin-8 (IL8) Biomarker Activity (AID 2283058). The conditions noted are these: primary human foreskin fibroblasts; actives raise or lower the signal. In a few lines: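 IL-8 levels from compound-treated primary human fibroblasts were read by ELISA at 24 h, with DMSO serving as baseline for bidirectional fitting.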

Assay [20] in a line: BSK_hDFCGF_Proliferation: Cell Proliferation Assessment in the BioMAP Diversity Plus: hDFCGF Assay (AID 2283059).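 Further: curves fitted for both rise and fall of signal versus DMSO baseline.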 The conditions noted are these: primary human foreskin fibroblasts. A digest of the protocol: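 This proliferation readout used SRB total-protein staining of human foreskin fibroblasts […], normalized to DMSO with bidirectional curve fitting.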

In the case of `CC(C)CCCCCOC(=O)CS`, the result in assay [1], in [2], in [3], in assay [4], in [5] and in assay [6] was inactive. The outcome in [7], in [8], in assay [9], in assay [10], in assay [11] and in assay [12] was inactive. The result in assay [13], in [14], in [15], in assay [16], in assay [17] and in assay [18] was inactive. Besides, the result in assay [19] and in assay [20] was inactive.

One may read the AC50 as the concentration at which the activity in the assay is half-maximal. With `CCOC(=O)C1=NOC(c2ccccc2)(c2ccccc2)C1`, the outcome in assay [1], in assay [2], in assay [3], in assay [4], in assay [5] and in [6] was inactive. In addition, the outcome in assay [7], in assay [8], in assay [9], in assay [10], in [11] and in assay [12] was inactive. Moreover, the result in [13], in assay [14], in assay [15], in [17], in assay [18] and in assay [19] was inactive. In addition, the result in [20] was inactive. Moreover, in [16], the AC50 was 20 µM (active).

Turning to `CC1=CC=C(C(C)C)CC1`, the result in assay [1], in [2], in [3], in [4], in assay [5] and in assay [6] was inactive. The outcome in [7], in assay [8], in [9], in assay [10], in [11] and in [12] was inactive. Also, the outcome in assay [13], in [14], in [15], in [16], in [17] and in assay [18] was inactive. The outcome in [19] and in assay [20] was inactive.

For the compound `C1CNCCN1`, the outcome in [1], in assay [2], in [3], in [4], in assay [5] and in [6] was inactive. The result in assay [7], in [8], in [9], in [10], in assay [11] and in assay [12] was inactive. The result in [13], in [14], in [15], in assay [16], in assay [17] and in assay [18] was inactive. Besides, the outcome in [19] and in assay [20] was inactive.

Turning to `C=CC(=O)OCC(C)OCC(C)OCC(C)OC(=O)C=C` (stereo not given), the AC50 in assay [1] is 16.1 µM (active); in assay [4], 14.9 µM (active); in assay [5] it was 25.2 µM (active); in [7], 20 µM (active); in [8] it was 20 µM (active); in assay [9], 29.1 µM (active). The concentration at half-maximal activity (AC50) in assay [10] was 5.95 µM (active); in assay [11], 20 µM (active); in [13] it was 2.28 µM (active); in assay [14] it was 14.4 µM (active); in [15], 8.9 µM (active); in assay [16], 15.3 µM (active). For the same compound, the AC50 in [17] is 35.7 µM (active); in assay [18], 33.4 µM (active); in [19] it was 33.1 µM (active); in assay [20], 6.25 µM (active). Moreover, the result in assay [2], in assay [3], in assay [6] and in [12] was inactive.

On to `CC1(C)CC(O)CC(C)(C)N1[O]`, for which the result in assay [1], in [2], in [3], in [4], in [5] and in assay [6] was inactive. The outcome in assay [7], in assay [8], in assay [9], in assay [10], in assay [11] and in assay [12] was inactive. Besides, the result in assay [13], in assay [14], in assay [15], in assay [16], in assay [17] and in assay [18] was inactive. Moreover, the outcome in assay [19] and in assay [20] was inactive.

For the compound `CCOC(=O)C1=NN(c2ccc(Cl)cc2Cl)C(C)(C(=O)OCC)C1` (stereo not given), the outcome in assay [1], in [2], in assay [3], in assay [4], in [5] and in assay [6] was inactive. Moreover, the outcome in assay [7], in assay [8], in assay [9], in [10], in [11] and in assay [12] was inactive. In addition, the result in [13], in assay [14], in assay [15], in assay [16], in [18] and in assay [19] was inactive. Besides, in assay [20], the result was inactive. The AC50 in assay [17] is 20 µM (active).

As for `CCCCCCCCCCCC(C)=O`, the outcome in assay [1], in [2], in assay [3], in assay [4], in [6] and in assay [9] was inactive. Further, the outcome in [10], in [12], in assay [14], in assay [16], in [17] and in [18] was inactive. The result in assay [19] was inactive. For the same compound, the AC50 in assay [5] is 35.9 µM (active); in assay [7], 36.8 µM (active); in [8], 20 µM (active); in assay [11], 20 µM (active); in assay [13], 0.82 µM (active); in assay [15], 20 µM (active). Besides, the AC50 in assay [20] is 24.6 µM (active).

Turning to `O=C1CCCCCCCCCCC1`, the outcome in [1], in assay [2], in [3], in assay [4], in assay [5] and in [6] was inactive. Besides, the result in assay [7], in assay [8], in [9], in [10], in assay [11] and in assay [12] was inactive. Moreover, the outcome in assay [13], in [14], in assay [15], in assay [16], in assay [17] and in assay [18] was inactive. Moreover, the outcome in assay [19] and in assay [20] was inactive.

Take `CCCCCCC=O`: the result in assay [1], in assay [2], in [3], in assay [4], in assay [5] and in assay [6] was inactive. Also, the result in [7], in assay [9], in assay [10], in [11], in [12] and in assay [13] was inactive. Besides, the outcome in [14], in [15], in assay [16], in [17], in assay [18] and in assay [19] was inactive. In addition, the result in assay [20] was inactive. In addition, in assay [8], the AC50 is 0.22 µM (active).
